Active and inactive are the calls of the source.

The text below walks through data of PubChem BioAssay.

The nature of the test: basal 3T3-L1 adipocyte mitochondrial potential changes, profiling panel, cell-based, JC-1 fluorescence, 3T3-L1 adipocytes, 24 h, 100 nL compound (AID 1168). Further: test concentration not given here. The settings on record: JC-1 mitochondrial fluorescence, higher = more signal, called active from +8 up or from −8 down.
As to `C=C(/C(=C/C[C@H](OC(C)=O)c1ccc(CO)o1)c1cc(C(=O)OC)ccc1OC)C(C)C`, the z-score is 1.13 (inactive).

In the case of `COC(=O)[C@@]1(Cc2ccccc2)N=C(c2ccc(OCCCO)cc2)O[C@H]1c1ccccc1`, the z-score is 0.294 (inactive). For `CC(C)C[C@@H]1NC(=O)[C@@H]2C[C@H](C(=O)NCc3ccc(F)cc3)[C@H](c3cccc(OCCO)c3)N2C1=O`, the z-score is 0.0605 (inactive). For `O=C1c2ccccc2[C@](Cc2ccccc2I)(C(=O)NCCN2CCOCC2)[C@H](c2ccc(CO)cc2)N1C1CCCCC1`, the z-score is -1.01 (inactive). For `O=C1c2ccccc2[C@](Cc2ccccc2I)(C(=O)NCCN2CCOCC2)[C@H](c2ccc(CO)cc2)N1Cc1ccccc1Cl`, the z-score was -0.585 (inactive). With `CC(C)C(=C=CC[C@@H](O)c1ccc(OCCO)cc1)C[C@@H](O)COCc1ccccc1`, the z-score is 0.404 (inactive). For `COC(=O)[C@]1(CCC(=O)OC(C)(C)C)N=C(c2ccc(OCCCO)cc2)O[C@@H]1c1ccccc1CN=[N+]=[N-]`, the z-score is -0.718 (inactive). As for `NC(=O)NCC#Cc1ccc2c(c1)[C@]1(C(=O)N2)[C@H](c2ccccc2OCCO)N2[C@H](c3ccccc3)[C@H](c3ccccc3)OC(=O)[C@H]2[C@@H]1C(=O)Nc1nc2ccccc2s1`, the z-score was 2.99 (inactive). In the case of `C=CCC(OC(C)=O)[C@@H]1[C@@H](N(Cc2ccc(-c3ccccc3)cc2)C(=O)Cc2ccc(OC)cc2)c2cc(OCCCO)ccc2N1C(=O)Cc1ccc2ccccc2c1` (stereo not given in full), the z-score is -1.73 (inactive). Take `C=C(CCCC)C(=O)CC[C@@H](OC(=O)c1ccccc1-c1ccccc1C(=O)O)c1ccc(OCCO)cc1`: the z-score was -1.03 (inactive). With `CCCC[C@@H]1C[C@H]1[C@@H](NC(=O)c1ccco1)c1ccccc1C(F)(F)F`, the z-score was -1.22 (inactive).

Regarding `CCOC(=O)C[C@H]1[C@H](OC(=O)c2cc3ccccc3oc2=O)[C@@H](NC(=O)c2ccccc2)c2cc(OCCCO)ccc2N1C(=O)c1ccc2ccccc2n1`, the z-score is 0.122 (inactive).

For `CCN(CC)c1ccc(N2CC=CC34O[C@@H]5C=CCCOC(=O)C5[C@H]3C(=O)N(CCCCCCO)[C@@H]4C2=O)cc1` (stereo not given in full), the z-score was -0.641 (inactive). For `COC(=O)[C@@]1(Cc2ccccc2)[C@H]2c3cc(C(=O)N(C)C)n(Cc4ccsc4Br)c3C[C@H]2CN1C(=O)c1ccccc1`, the z-score is 0.332 (inactive). Turning to `COCCOC(=O)N1C(=O)[C@@]2(c3ccccc31)[C@H](c1ccccc1OCCO)N1[C@H](c3ccccc3)[C@H](c3ccccc3)OC(=O)[C@H]1[C@@H]2C(=O)N1CCN(c2ncccn2)CC1`, the z-score is 0.665 (inactive).

As for `O[C@@H](Cc1ccccc1)[C@H]1C2C=CCCC=C2CN1Cc1cccc(Cl)c1` (stereo not given in full), the z-score was -0.173 (inactive). The same measure for `COc1cc2c(cc1OC)CN(C(=O)[C@@H]1[C@H]3C(=O)O[C@H](c4ccccc4)[C@H](c4ccccc4)N3[C@H](c3ccccc3OCCO)[C@@]13C(=O)Nc1ccc(C#CCCO)cc13)CC2`: 1.2 (inactive); for `Cc1ccc(S[C@]2(C(=O)O)CC(=O)N(C(C)C)[C@@H]2c2ccc(CO)cc2I)cc1`: -0.386 (inactive); for `O=C1O[C@H](c2ccccc2)[C@H](c2ccccc2)N2[C@H]1[C@@H](C(=O)N1CCCCCCC1)[C@]1(C(=O)Nc3ccc(C#CCCO)cc31)[C@H]2c1ccccc1OCCO`: 0.757 (inactive). The same measure for `C=CCNC(=O)[C@@H]1[C@H]2C(=O)O[C@H](c3ccccc3)[C@H](c3ccccc3)N2[C@H](c2ccc(O)cc2)[C@@]12C(=O)N(C(=O)OCCOC)c1ccc(C#CCNC(N)=O)cc12`: -0.323 (inactive). Take `O=C(c1ccccc1)N1C(=O)[C@@]2(Cc3ccccc31)N=C(c1ccc(OCCCO)cc1)O[C@H]2c1ccccc1`: the z-score is 0.479 (inactive). On to `C=C(/C(=C/C[C@H](OC(C)=O)c1ccccc1OCCO)c1cnc2ccccc2c1)C(C)C`, for which the z-score was -1.34 (inactive). The same measure for `CC(C)C(CO)N1C(=O)[C@@H]2C3C(=O)OCCC/C=C\[C@H]3OC23C=CCN(CCN2CCOCC2)C(=O)[C@@H]13` (stereo not given in full): -0.173 (inactive); for `CCCC[C@H]1OB(O)C[C@H]2C1=C(COC)C[C@H]1C(=O)N(C)C(=O)[C@H]12`: 0.0166 (inactive). The same measure for `COC(=O)[C@@]1(Cc2ccc(F)cc2)[C@H]2c3cc(C(=O)N(C)C)n(Cc4ccc(Cl)c(C(F)(F)F)c4)c3C[C@H]2CN1C(=O)c1ccccc1`: -1.47 (inactive). Take `COc1ccc(CCNC(=O)[C@@]2(Sc3ccc(C)cc3)CC(=O)N(C3Cc4ccccc4C3)[C@@H]2c2ccc(CO)cc2I)cc1`: the z-score is -0.279 (inactive). Turning to `CCCC[C@H]1OB(O)C[C@H]2C1=C(COC)Cn1c(=O)n(-c3ccccc3)c(=O)n12`, the z-score is -0.199 (inactive). Turning to `CN(C)CCCCCCNC(=O)[C@@H]1C[C@@H]2C(=O)N[C@@H](Cc3ccccc3)C(=O)N2[C@@H]1c1ccc(O)cc1`, the z-score is -1.42 (inactive). For the compound `C=C(COC)/C(=C/C[C@H](OC(C)=O)c1ccc(CO)o1)c1cc(C(=O)OC)ccc1OC`, the z-score was -0.29 (inactive).

For the compound `COC(=O)[C@@]1(Cc2ccc(OC)cc2)[C@@H]2C(=CC(=O)[C@H]2CC(=O)C(=O)N2CCCC2)CN1C(=O)c1ccccc1`, the z-score was -0.407 (inactive).

Consider `Cc1ccc(N2C(=O)c3ccccc3[C@@H](C(=O)NC3CC3)[C@@H]2c2ccc(CO)cc2)nc1`, for which the z-score was -0.289 (inactive). The same measure for `COCCOC(=O)N1C(=O)[C@@]2(c3cc(C#CCC(C(=O)OC)C(=O)OC)ccc31)[C@H](C(=O)Nc1nc3ccccc3s1)[C@H]1C(=O)O[C@H](c3ccccc3)[C@H](c3ccccc3)N1[C@@H]2c1ccccc1OCCO`: 0.803 (inactive); for `COCCOC(=O)N1C(=O)[C@@]2(c3cc(C#CCC(C(=O)OC)C(=O)OC)ccc31)[C@H](c1ccccc1OCCO)N1[C@H](c3ccccc3)[C@H](c3ccccc3)OC(=O)[C@H]1[C@@H]2C(=O)NC[C@H](O)c1ccccc1`: 2.16 (inactive).

For the compound `CCCC[C@@H]1C[C@H]1[C@@H](NC(=O)c1ccccc1)c1ccc(C(=O)OC)cc1`, the z-score was -1.18 (inactive). For `O=C1[C@@]23C=C(Br)[C@H](C[C@@H]2CCOC3)[C@@]12CO2`, the z-score is -0.0633 (inactive).
